Experimental findings from the supplement of paper PMC12632987 are described below.

B1: GBRAP_160_4153 (protein)
chain: SEEIEKLIKEINEIADEAIKMMEGETPEQAKTIARVALGEMLLLVEENEAVSEETEDKIGEVVDATEATLKANPNLTVEEVKALLNEARDKIVKILKEES
B2: GBRAP_160_4155 (protein)
chain: SEELKKLIKEIKELADEAIKMMEGETPEQAKTIARVTLGDILLLVEENPAVSEEAEDKIGAIADATEATLKANPDLTVEEVKALVKEARDKVVAILEEEA
B3: GBRAP_128_3366 (protein)
chain: LDEALLAEIRALVERMITSSVEETAALTREIVARIGTLSLAEQEAAVEIILAALPKLTKEKLEVVADTIRAAAPELDPETQRLLAEVEVEALNLAEELEE
B4: GBRAP_53_6391 (protein)
chain: GEERLEELIEELNRLIEELKTADPETAIKLAREAVELLLELAELGLPEEELVELVRRFAEAARPKPELEPVLVELAKRLAALGREEAAAEVAEALVEELE
B5: GBRAP_35_5625 (protein)
chain: NTNKEIAEATVAVMEDTLLAVDEVPAETFIDTAIKVAKAGIEVAKELKDDKENAKKILEAVKELLEAALKKAEETGAPEEKIKELKELLKEVEELEKKLK
B6: GBRAP_43_5791 (protein)
chain: MEEIVEGALDFARTALETPEITDETKARIVVDAVDFAADEGLLTEEELEELLRLLAESVSLEVAERALEEILKRLKELGAPQSLIDVVEKALEEVKKRRA
B7: GBRAP_160_3991 (protein)
chain: SEEIEKLKEEFKKLFDEMLELAEGESPEERLAVVRVMMGEVILLAEESGVVSDEAEEEIAKIMDELVATVEANPDMSMEELKALVEEALKKIFEVIDKYS
B8: GBRAP_52_5980 (protein)
chain: AEAEARALAEELLALMLAGDREGARALIREIVATKSEAFLELVFAALAELARTATPEERDAIVELALLLEDEALEGGFDEAVVDAGVARVAAAAVAAAAA
B9: GBRAP_14_3765 (protein)
chain: MEEVEKIIDETGKEIAALLAELVPEKAEEFKEAIDEVRKETIARIKETGDALAAAEEGERRLAERIAEITADLPEERRAEALAVVRVLFGQAILEIDEAL
B10: GBRAP_184_5033 (protein)
chain: KVLEKEIKAKNKEELEEKLKKLAEEVKGSKADLIVLLDIENPTKEKVKLAIEGLGAIKKAGYVSSVTIGFENELSEELTDVALETADKEGVKVVLPISDE
B11: GBRAP_42_5723 (protein)
chain: MYLVNLEVVVATREELERAIAIWRERNARYRKEKGIIIRLTIAAPEEAAELAAEAEAESAELAKEADKELDWVVVAASADEVGDAIDIAVDLALEERKEE
B12: GBRAP_35_5569 (protein)
chain: STDETIVEMTVNTIEALTLAVPDLDPATLETITRQVVALAREVIEDIKNNLEGLKRILEALRALLAAIRARGLDDPHLQAAAAAVEEAIRLAEKAIKEAE
B13: GBRAP_184_5315 (protein)
chain: EVIRRFITVETKEEAEKKLKEIKEEIKKSGKKYTVYIEVKNPTKELIDTVFEEIKKMKEEGVDADFILVVEEPVDEEMEDYIVEKAKEAGARAVIALPEE
B14: GBRAP_11_2707 (protein)
chain: KKEKLKEIAKLAAEAAALTEQLLKEGVDNKELQAKLTAKIKELTELVKKYADESLKKLAEIAKELWEKALADPENKEQYLKELLATLRVLEGQALLEIEE
B15: GBRAP_52_6040 (protein)
chain: MRERMRRLAREIVELVRAGRLEEARERIRELVETLSLEELELLGEELAELAREAEPEDLDAVMEVALMLADELEKAGYPEVFADDLEARVARAAVENLER
B16: GBRAP_11_2896 (protein)
chain: KKEKLKEAAELAEKAAKLLEELIKEGPDNEELRKKAEEALEKLLELAKKYLDESSVELAESALELFEKAKEDPENAKEYLEQALAYVRVLEGQVLLEIEE
B17: GBRAP_43_5752 (protein)
chain: MEEIIEGAVDFATLAAEDPNISEEQKLKIAKDVFEIVADEGIKLPEELSKLTRALAKSLSLEQLKELLKHLKELAEKYPELKEDFEANAKIIEEAIKKKE
B18: GBRAP_35_5553 (protein)
chain: DFDKEVIEMVRATAEDLLLAVDDLPVDTLITMATQIAELTLKVAKDEKENKEELKELLEATLELLDAVIEKAEKEGAPEEDIEKLRKLKKELEEALKEAE
B19: GBRAP_160_4282 (protein)
chain: GEKLKELAEELREDRDEILSLVDKISAEEVRTFAVTSLGSILMEAIDGELLTDEEEDELAKIIDDLEAELDALKDASPEEIRAAIEKHFDKAIELLEKAA

Whole data set: some 4,500 sequences, median “median log2 fold change of GCK-ALFA target abundance (FLAG IP / Myc IP barcode read proportion)” near 0.078, cut for the lowest 2% near -0.6. The entries come from a sample that favours the lowest values as a whole.

In this assay the target is GABARAP, O95166. As to the kind of experiment: median log2 fold change of GCK-ALFA target abundance (FLAG IP / Myc IP barcode read proportion) (log2 ratio); each designed protein is fused to an ALFA-tag nanobody in HEK293 cells to bring the named protein to FLAG-tagged glucokinase (GCK); Myc marks an untargeted standard; higher = target protein stabilised (more abundant). Conditions: target protein: 3xFLAG-MCP-GCK-ALFA reporter; HEK293 landing pad (RPLP). The gist of the method: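 Sequencing of reverse-transcribed, amplified circular RNA barcodes from anti-FLAG and anti-Myc immunoprecipitates provided the readout for an ALFA-nanobody-fused binder library recombined into HEK293 landing-pad cells. Those cells were induced with 2 μg mL^−1 doxycycline, transfected with a plasmid expressing a FLAG-tagged target and a Myc-tagged standard, and lysed after 48 h. Target abundance is the per-binder median log2 ratio of FLAG to Myc barcode read proportions. Only barcodes at a proportion of ≥10^−7 in both replicates and binders with ≥3 barcodes per replicate were kept, with a 10^−6 pseudocount added before the two replicates were pooled.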
GABARAP, O95166, sequence (O95166 whole entry, the tested form may be a part): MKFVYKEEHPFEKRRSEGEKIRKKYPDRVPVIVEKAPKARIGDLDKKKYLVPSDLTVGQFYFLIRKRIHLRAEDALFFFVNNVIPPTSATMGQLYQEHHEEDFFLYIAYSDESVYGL
With B1, the “median log2 fold change” value was -0.642.

On to B2, for which the “median log2 fold change” value was -0.546.

Consider B3, for which the “median log2 fold change” value came to 0.309. The result for B4 reads 0.2; that for B5, -0.0947.

With B6, the “median log2 fold change” value was -0.0499. Consider B7, for which the “median log2 fold change” value was -0.567. The result for B8 reads -0.762. The result for B9 reads 0.0613; that for B10, -0.000909; that for B11, 0.104. In the case of B12, the “median log2 fold change” value was -0.994. Under B13 stands 0.243. The result for B14 reads 0.13. Under B15 stands -0.365; under B16, 0.203; under B17, 0.108. B18: the “median log2 fold change” value was -0.742. In the case of B19, the “median log2 fold change” value was -0.356.
